Sampled rows, rich in hits. Any-hit rate of the full collection: about 4%.
TRHR enhancer: TRH receptor (human) allosteric enhancement; P34981; TRHR cells, fluo-8 calcium fluorescence, EC20 TRH enhancement; enhancement, % at 2 µM; actives 0.66% (n = 360,000); in the data active = enhancement above about 30%; also: 0% is about no effect
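TRHR-expressing cells loaded with fluo-8 calcium dye were read kinetically (ex 480/em 530) during compound addition, then stimulated with an EC20 of TRH (10 nM final). Enhancement of the Gq-mediated intracellular calcium response was scored.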
D1 antag: human D1 dopamine receptor antagonism. HEK293 TREx D1 cells, calcium flux, dopamine EC80; hits give low values. actives 3.2% (n = 360,000). activity change, negative = inhibition, % at 10 µM; in the data active = activity change below about -30%; also: % is scaled to controls: 0 for no effect and ±100 for the full control effect
Target sequence (P21728 whole entry, looked up): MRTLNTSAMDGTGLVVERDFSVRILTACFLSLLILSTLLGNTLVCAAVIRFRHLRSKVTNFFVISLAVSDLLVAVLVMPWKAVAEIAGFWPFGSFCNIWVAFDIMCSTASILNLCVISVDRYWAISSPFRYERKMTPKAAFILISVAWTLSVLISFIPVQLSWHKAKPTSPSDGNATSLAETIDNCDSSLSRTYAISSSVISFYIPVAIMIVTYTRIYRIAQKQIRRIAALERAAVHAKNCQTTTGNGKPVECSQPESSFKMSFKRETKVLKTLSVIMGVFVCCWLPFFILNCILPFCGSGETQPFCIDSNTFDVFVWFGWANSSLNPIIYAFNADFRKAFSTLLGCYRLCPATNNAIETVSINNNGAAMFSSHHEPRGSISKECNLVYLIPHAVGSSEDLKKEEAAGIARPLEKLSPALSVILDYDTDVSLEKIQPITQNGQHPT
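Calcium flux readout: force-coupled, inducible Hek293 Trex D1 line, cells induced overnight at 30 C with tetracycline, dye-loaded 30–90 min at RT. Antagonism scored against EC80 dopamine challenge given 180 s after compound.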
TRHR agonist: agonists of human TRH receptor | actives 0.18% (n = 360,000) | TRHR cells, calcium flux fluo-8, FDSS agonist mode | activation, % at 2 µM | P34981; also: 0% is about no effect
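In this calcium-flux screen, cells bearing human TRHR are dye-loaded with fluo-8, baselined for 10 cycles, then exposed to library compounds; positive kinetic calcium responses during the agonist phase mark hits, with TRH as control.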
D1 ag: agonists of human D1 dopamine receptor. P21728. HEK293 T-REx D1 cells, calcium flux, agonist mode. activation, % at 2 µM. actives 1% (n = 360,000). AID 504660; also: 0% is about no effect
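Tetracycline-induced HEK293 TREx D1 cells, force-coupled to calcium signalling, were dye-loaded with a no-wash calcium kit. Compound was pin-added after a 10 s baseline. Fluorescence was read kinetically at 1 cycle/s for 180 s, with calcium rises flagged as agonism.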
GRP78 ERSR act: induces the endoplasmic reticulum stress response in human glioma cells; U87-MG GRP78 promoter luciferase reporter, 16 h; Potency, µM, inactives show top-dose activation, most hits filed as activators; actives 0.02% (n = 420,000); AID 602332; active = well fitted activation curve with a large enough effect; also: potency is read from the fitted curve at half-maximal effect; series mostly up to about 76 µM; % of control where 0% means no effect; nearly all actives have a fitted effect of over 35% in size
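ERSR induction read as luciferase luminescence (Bright-Glo, 10 min at room temperature) in stably transfected human U87-MG glioma cells exposed to compounds for 16 h, using GRP78 as sensor.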
D1 PAM: human D1 dopamine receptor positive modulation; P21728; potentiation, % at 10 µM; HEK293 TREx D1 cells, calcium flux, dopamine EC20 potentiation; actives 0.036% (n = 360,000); AID 504651; in the data active = potentiation above about 30%; also: 0% is about no effect
* = called active by the depositor; u = inconclusive; x = no result shown; ! = not confirmed by another sample. Rule as the data show it, unless noted: active = activation above about 30%; inactive = the rest.

SMILES	TRHR enhancer	D1 antag	TRHR agonist	D1 ag	GRP78 ERSR act	D1 PAM
Cc1ccc2nc(N3CCN(C(=O)c4ccc(F)cc4)CC3)c(C#N)cc2c1	-5.3	-46.4*	-0.1	-2.8	-4.2%	0.5
CCNc1nc2c(c(=O)n(Cc3ccccc3)c(=O)n2C)n1Cc1ccccc1	39.3*	-3.5	-0.1	1.7	-6.5%	0.5
O=C(C[C@H]1C(=O)N(C2CCCCC2)C[C@@H]1c1ccccc1)Nc1ccc(Br)cc1	x	x	x	x	-2.3%	x
O=c1cc(C(O)C[N+](=O)[O-])occ1OCc1ccccc1 (configuration not stated)	x	x	x	x	-11.3%	x
COc1ccc(S(=O)(=O)Nc2cccc3cccnc23)c([N+](=O)[O-])c1	-4.2	-28.2	1.3	4.3	u	-2.4
Cc1cccc2c(=O)[nH]c3c(-c4nc(-c5ccc(Cl)cc5)cs4)c(O)cn3c12	x	x	x	x	-3.1%	x
COc1ccccc1N(C)S(=O)(=O)c1ccc(C(=O)N(C)Cc2ccc(OC(F)F)cc2)cc1	-7.6	-41.4*	0.7	18.6	-4.6%	-0.1
c1ccc(CCNc2nc(-c3ccncc3)nc3ccccc23)cc1	-4.3	7.0	5.2	1.4	-4.6%	-5.3
COc1ccc(-c2nnn(CC(=O)N(CCCN3CCOCC3)C(C(=O)NC3CCCC3)c3ccc(C)o3)n2)cc1 (configuration not stated)	12.7	1.9	-0.6	10.3	-1.8%	10.2
O=C(NCCOc1ccc(F)cc1)C1CCC(=O)N(CCCN2CCOCC2)C1 (configuration not stated)	-0.6	5.6	0.8	1.5	-3.8%	18.3
Cc1c(C(=O)N2CCCC2)sc(NC(=O)c2ccc(Cl)cc2)c1C#N	-27.2	-64.2*	0.5	-0.2	-2.4%	-8.4
Cc1ccc(Cn2c(=O)c3cccnc3n(Cc3ccc(C)cc3)c2=O)cc1	10.0	-30.3*	-0.3	-0.3	0.4%	-6.8
Cc1ccc(N(CC(=O)Nc2cc(C)ccc2C)S(C)(=O)=O)cc1	-2.9	-38.4*	0.0	2.6	-0.5%	1.4
COc1ccc(C2/C=C\CN(C(=O)C3CCCC3)CC(=O)N2Cc2ccc(F)cc2)cc1 (configuration not stated)	0.9	-34.3*	-0.5	6.7	-5.6%	-7.3
CN(CCNC(=O)c1ccc(CS(=O)(=O)c2c(Cl)cccc2Cl)o1)CCc1ccccc1	0.1	-56.5*	-0.3	4.5	-3.1%	-13.4
COc1ccccc1NC(=O)CCN1C(=O)C2CC=CCC2C1=O (configuration not stated)	35.0*	8.4	0.2	0.3	-1.4%	1.0
CCOC(=O)c1c(-c2ccccc2)csc1NC(=O)c1nc(SCC)ncc1Cl	-0.8	-10.5	0.7	4.8	-1.7%	-1.1
COc1ccc2c(c1)C(=O)C1NC(=O)NC(=O)C1(Br)N2 (configuration not stated)	x	x	x	x	0.3%	x
Cc1ccc(CN2CCC(CNC(=O)c3cnn(-c4ccccc4)c3C3CCN(C(=O)OC(C)(C)C)CC3)CC2)cc1	7.7	3.1	-0.6	1.6	-3.4%	1.6
CC(=O)c1ccccc1-c1ccc2c(c1)CC(CNC(=O)Cc1c[nH]c3ccccc13)O2 (configuration not stated)	x	x	x	x	-2.4%	x
CC(C)c1ccc(NC(=O)c2cc3sc(Cl)cc3n2C)cc1	7.7	10.1	-0.4	7.5	-6.6%	-4.1
N#Cc1nc(COc2ccccc2F)oc1NCCc1ccccc1	6.3	-1.1	-0.7	-1.8	-0.6%	-8.8
Cc1ccc(-c2nc(CN(C)Cc3cccc4cnccc34)c(C)o2)s1	-3.4	-0.7	1.3	-0.2	-1.1%	-0.1
COc1ccc(-n2nc3ccc(NC(=O)c4cccc(OCCC(C)C)c4)cc3n2)cc1	35.7*	10.4	1.8	1.6	-4.7%	1.1
O=C(c1cccc(Cl)c1)C1CCCN(S(=O)(=O)c2ccccc2)C1 (configuration not stated)	-0.6	-53.7*	-1.1	-0.3	-3.2%	-2.9
SMILES	TRHR enhancer	D1 antag	TRHR agonist	D1 ag	GRP78 ERSR act	D1 PAM
C#CCOc1ccc(-c2nnc(Nc3cccc(C)c3)c3ccccc23)cc1	-11.3	-44.8*	-0.1	-0.7	2.7%	-0.9
CN(CCc1nc2ccc(Cl)cc2[nH]1)Cc1nc(CC2CC2)no1	34.9*	3.0	-3.5	-0.2	-1.6%	4.8
C[C@@H]1CCC(=O)N(C[C@@H](C)CSc2ccc(Br)cc2)CC1	-2.1	-50.8*	-0.3	-0.6	-2.7%	-0.7
Cc1ccc2oc(-c3ccc(C)c(NC(=O)COc4ccc(Cl)cc4)c3)nc2c1	x	x	x	x	1.0%	x
COc1cccc(-c2nn(C)c3sc(C(=O)NCCc4cccc(C)c4)cc23)c1	3.1	-10.7	5.5	45.6*	-3.9%	15.2
COc1ccc(OCCCN2CCc3ccccc3C2)cc1	0.4	-8.0	-0.3	1.9	-2.8%	-10.1
CN1CCN(CC(=O)Nc2cc(N(C)C)nc3ccccc23)CC1	-2.5	-30.8*	0.2	3.0	-6.3%	-9.2
O=C(c1ccc(F)cc1)N1CCN(Cc2ccccc2)CC1	1.6	-3.4	0.3	4.0	-3.7%	-3.6
O=C(NCc1nnc2n1CCN(Cc1cc(F)cc(F)c1)CC2)c1cccc(F)c1	x	x	x	x	-3.3%	x
COc1ccc2nc(C)cc(NCc3ccc(F)cc3)c2c1	3.9	-5.4	-1.1	84.8*	-5.7%	-1.2
CCCn1c(N)c(N2CCCCC2)c(=O)n(CC(=O)Nc2ccccc2C)c1=O	-1.6	8.5	-0.6	0.1	-3.7%	-1.9
O=C(Cc1c[nH]c2ccccc12)N1CCN(S(=O)(=O)c2cccc(Cl)c2Cl)CC1	2.2	20.0	0.5	2.2	-3.9%	-1.9
Cc1ccc(O)c(NC(=O)c2ccc(Br)c(S(=O)(=O)N3CCCCC3)c2)c1	-1.4	-58.2*	-1.3	14.3	-2.4%	-2.4
CC1OC(O[C@H]2CC[C@]3(C)C4C=C[C@]56OC[C@@]7(CC[C@@H](C)[C@H](C)C75)[C@H](O)C[C@@]6(C)[C@]4(C)CC[C@H]3C2(C)C)C(OC2OC(CO)C(O)C(O)C2OC2OCC(O)C(O)C2O)C(O)C1O (some centres not stated)	-21.8	41.3	48.2*	243.9*	x	14.2
CCOc1ccccc1/C=N/NC(=O)Cc1csc(Nc2cccc(C(F)(F)F)c2)n1	-5.2	6.8	0.3	3.4	-4.4%	-1.8
COc1ccc(C(=O)Cn2c(=O)n3nc(CCn4nc(C)cc4C)nc3c3cc(OC)c(OC)cc32)cc1	4.6	-12.7	-0.2	0.0	-0.9%	-3.5
C/C=C1\COC(C(=O)NC)(C(F)(F)F)C=C1C=C1CCCCC1 (configuration not stated)	x	x	x	x	-10.1%	x
COc1cccc(NC(=O)CSc2nc3c(oc4ccccc43)c(=O)[nH]2)c1	-8.6	6.1	-0.3	-0.2	5.2%	5.8

High-throughput results: PubChem BioAssay, National Center for Advancing Translational Sciences (NCATS)
